Experimental findings from PubChem BioAssay (EPA / NIEHS) are described below.

The structures appear in SMILES notation. Active and inactive are the calls of the source. How the source made its calls: active means hit-call score of the fitted dose curve at least 0.9, where 1 is the maximum; inactive means score below 0.9.

A short description of experiment [1]: CCTE_Shafer_MEA_acute_spike_number: CCTE's Neural Acute Assay for Total Number of Spikes, Shafer Lab (AID 2284008).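 On AC50: curve fitted for decrease in spike count so AC50 reflects inhibitors.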 The method, boiled down:
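Read-out is the total spike count over 40 min, expressed as percent change from each well's own pre-treatment baseline and fitted in the loss direction against DMSO. Rat cortical neurons were exposed at 0.03-40 uM on DIV 13 or 15.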

The nature of experiment [2]: CCTE_Shafer_MEA_acute_firing_rate_mean: CCTE's Neural Acute Assay for Mean Firing Rate, Shafer Lab (AID 2284009).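 Further: analyzed for loss of signal so actives lower firing rate relative to DMSO.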 The method, boiled down: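 Primary rat cortical neurons on 16-electrode MEA wells were exposed on DIV 13 or 15 to compound (0.03-40 uM). Spike counts per recording time, averaged over electrodes, were compared between 40-min baseline and 40-min post-exposure recordings as percent change.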

Experiment [3] in a line: CCTE_Harrill_HTTr_Viability_MCF7: CCTE's 6-hour Cell Viability Assessment for the High-Throughput Transcriptomics (HTTr) Platform, in MCF-7 cells cultured in DMEM + 10% fetal bovine serum, Harrill Lab (AID 2284010). In outline: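 Propidium iodide exclusion, imaged by high-content analysis, gauged viability after a six-hour exposure across eight concentrations. Cells were MCF-7 grown in DMEM with 10% fetal bovine serum; fits run in both directions against DMSO.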

A short description of experiment [4]: CCTE_Harrill_HTTr_Apoptosis_MCF7: CCTE's 6-hour Apoptosis Assessment for the High-Throughput Transcriptomics (HTTr) Platform, in MCF-7 cells cultured in DMEM + 10% fetal bovine serum, Harrill Lab (AID 2284011). The method, boiled down: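 MCF-7 (DMEM + 10% FBS), 384-well; 8-pt dilution series, 6 h chemical exposure; caspase-3/7 activation via CellEvent Caspase 3/7 Green, HCI; bidirectional fit vs DMSO.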

Experiment [5] can be described thus: CCTE_Shafer_MEA_acute_burst_number: CCTE's Neural Acute Assay for Single-Electrode Bursts, Shafer Lab (AID 2284013). The method, boiled down:
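Primary rat cortical neurons on 16-electrode MEA wells, DIV 13 or 15, exposed to compound (0.03-40 uM; ≥3 wells); 40-min recordings at 37 C before and after treatment. Burst count expressed as percent change from baseline, DMSO as negative control.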

Experiment [6] can be described thus: CCTE_Shafer_MEA_acute_burst_duration_mean: CCTE's Neural Acute Assay for Mean Burst Duration, Shafer Lab (AID 2284014).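 Further: hits are decreases in mean burst duration relative to DMSO controls.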 The method, boiled down:
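Mean burst duration was compared between a 40 min baseline and a 40 min recording in the presence of compound (0.03-40 uM, 37 C), giving percent change per well. Cultures were rat cortical neurons at DIV 13 or 15; wells needed ≥10 active electrodes.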

Experiment [7] can be described thus: CCTE_Shafer_MEA_acute_per_burst_spike_number_mean: CCTE's Neural Acute Assay for Average Number of Spikes Per Burst, Shafer Lab (AID 2284015).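 Further: hits are decreases in mean spikes per burst versus baseline.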 In outline: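 Read-out: percent change in mean spikes per burst, each well's post-exposure 40-min recording versus its own 40-min baseline. Rat cortical cultures, DIV 13 or 15, compounds 0.03-40 uM; DMSO is negative control, loss-of-signal fitting.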

Experiment [8] can be described thus: CCTE_Shafer_MEA_acute_interburst_interval_mean: CCTE's Neural Acute Assay for Mean Interburst Interval, Shafer Lab (AID 2284016).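 Further: percent change of mean interburst interval versus each well's own pre-dose baseline; curves fitted for decrease in interburst interval relative to DMSO.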 The method, boiled down:
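Rat cortical cultures, DIV 13/15; 20 min equilibration, 40 min baseline, compound 0.03-40 uM, 40 min re-recording, 37 C. Spikes detected at 8x rms noise (300-5000 Hz band-pass). Endpoint: % change in interburst interval, fitted in loss direction vs DMSO.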

Experiment [9] is described as follows: CCTE_Shafer_MEA_acute_burst_percentage_mean: CCTE's Neural Acute Assay for Percentage of Spikes in a Burst, Shafer Lab (AID 2284017). In outline: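 Rat cortical cultures, DIV 13/15, 37 C. Spikes detected at 8x rms noise (300-5000 Hz band-pass). Burst spikes/total spikes averaged across electrodes per well; % change post- vs pre-treatment (40 min each), loss-of-signal fit vs DMSO.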

The nature of experiment [10]: CCTE_Shafer_MEA_acute_per_network_burst_spike_number_mean: CCTE's Neural Acute Assay for Average Number of Spikes in a Network Burst, Shafer Lab (AID 2284019). The method, boiled down:
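Percent change from baseline in mean spikes per network burst, spikes detected at 8x rms noise. Each compound at 0.03-40 uM in at least three wells of rat cortical cultures, recorded 40 min before and 40 min during exposure.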

Experiment [11] is described as follows: CCTE_Shafer_MEA_acute_per_network_burst_spike_number_std: CCTE's Neural Acute Assay for Standard Deviation of Number of Spikes in a Network Burst, Shafer Lab (AID 2284020).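 Further: fitted for decrease in spike-number SD versus DMSO so actives lower it.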 In outline:
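Endpoint: percent change from 40 min baseline in standard deviation of spikes per network burst, after 40 min compound exposure (0.03-40 uM, 37 C). Cortical rat neurons on MEA at DIV 13 or 15; spikes detected at 8x rms noise, 300-5000 Hz band-pass.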

A short description of experiment [12]: CCTE_Shafer_MEA_acute_network_burst_percentage: CCTE's Neural Acute Assay for Percentage of Network Bursts, Shafer Lab (AID 2284022).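 Further: curves fitted for loss so actives lower network burst percentage.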 In outline: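 Readout is the fraction of spikes falling in network bursts, expressed as per-well percent change from a 40-min pre-exposure baseline. Primary rat cortical neurons on MEA were exposed to 0.03-40 uM compound on DIV 13 or 15 and recorded for 40 min at 37 C.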

Experiment [13] is described as follows: CCTE_Shafer_MEA_acute_cross_correlation_area: CCTE's Neural Acute Assay for Area of Cross Correlation, Shafer Lab (AID 2284024).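 Further: area under pooled inter-electrode spike cross-correlation near zero lag as percent change from own baseline; curves fitted for loss of cross-correlation area so actives lower synchrony.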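 On outcome: rat primary cortical neuron networks on 48-well MEA at DIV 13 or 15 with 40 min exposure.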 The method, boiled down: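 Plates equilibrated 20 min at 37 C, then 40 min baseline was recorded, compound was added (0.03-40 uM), and a further 40 min was recorded. Wells needed ≥10 active electrodes (≥5 spikes/min) on exposure day.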

The nature of experiment [14]: CCTE_Shafer_MEA_acute_cross_correlation_HWHM: CCTE's Neural Acute Assay for Cross Correlation at Half Width at Half Maximum, Shafer Lab (AID 2284026).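 Further: spontaneous network firing of rat primary cortical neurons on multiwell microelectrode arrays; percent change per well from pre-dose baseline in spike cross-correlogram half width; hits are a decrease in cross-correlogram half width relative to DMSO.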 The method, boiled down:
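Rat cortical neuron cultures on microelectrode arrays were equilibrated 20 min at 37 C, recorded 40 min at baseline, then 40 min after compound addition (0.03-40 uM, ≥3 wells). Spikes were detected at 8x rms noise after 300-5000 Hz band-pass filtering.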

A short description of experiment [15]: CCTE_Shafer_MEA_acute_synchrony_index: CCTE's Neural Acute Assay for Synchrony, Shafer Lab (AID 2284027).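 Further: network synchrony index of spontaneous spiking in primary rat cortical neurons on MEAs; fitted for loss of signal so actives lower synchrony relative to DMSO.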 In outline: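 The synchrony index is taken as percent change per well between a 40 min baseline and a 40 min recording with compound (0.03–40 uM), at 37C. Rat cortical cultures on multiwell MEAs at DIV 13 or 15, spike threshold 8× rms noise.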

Regarding `CCn1cc(C(=O)O)c(=O)c2ccc(C)nc21`, the AC50 in [1], in [2], in [5] and in experiment [13] was 3 nM (active) in each case. The result in [3], in experiment [4], in [6], in experiment [7], in [8] and in experiment [9] was inactive. The compound was called inactive in experiment [10], in experiment [11], in experiment [12], in experiment [14] and in experiment [15].

As for `CCCCOC(=O)C(C)OC(=O)CCC` (configuration not stated), the result in experiment [3] and in experiment [4] was inactive.

On to `CC(C)(CO)CO`, for which the call in experiment [1], in [2], in [5], in experiment [6], in [7] and in [8] was inactive. Besides, the result in experiment [9], in experiment [10], in experiment [11], in experiment [12], in [13] and in experiment [14] was inactive. Further, in experiment [15], the call was inactive.

Take `CC(=O)CCc1ccc(O)cc1`: the outcome in experiment [3] and in [4] was inactive.

`CN(C)CCC=C1c2ccccc2CCc2ccccc21`: the outcome in experiment [3] and in experiment [4] was inactive.

In the case of `NC(=O)c1cccnc1`, the outcome in [3] and in [4] was inactive.

As to `c1ccc2c(c1)-c1ccc3ccc4cccc5cc-2c1c3c45`, the outcome in experiment [3] and in experiment [4] was inactive.

`CCCCCCCCCO`: the outcome in [3] and in experiment [4] was inactive.

Consider `NC(N)=NC(N)=NCCc1ccccc1`, for which the outcome in [3] and in experiment [4] was inactive.

Take `CCCCCC1CCC(=O)O1` (configuration not stated): the outcome in [3] and in [4] was inactive.

In the case of `NS(=O)(=O)c1cc(C(=O)O)c(NCc2ccco2)cc1Cl`, the result in [3] and in experiment [4] was inactive.

With `CCCO`, the outcome in experiment [3] and in experiment [4] was inactive.

On to `CC(=O)N(C)C`, for which the result in [3] and in [4] was inactive.

As to `C1COCO1`, the outcome in [3] and in [4] was inactive.

For the compound `CCOC(=O)COC(=O)c1ccccc1C(=O)OCC`, the result in experiment [3] and in [4] was inactive.

With `CC1=CCC(=C(C)C)CC1`, the outcome in experiment [3] and in experiment [4] was inactive.

Take `CC(=O)C1=C(C)[C@@H]2C[C@@]3(C1)[C@H](C)CC[C@H]3C2(C)C`: the result in [3] and in experiment [4] was inactive.

`COc1ccccc1O`: the result in experiment [3] and in experiment [4] was inactive.

For `COc1ccc(C(C)=O)cc1`, the result in experiment [3] and in experiment [4] was inactive.

For `CCOC(=O)C=Cc1ccccc1`, the outcome in experiment [3] and in experiment [4] was inactive.

For `C=C(C)C(N)=O`, the outcome in experiment [3] and in [4] was inactive.

Consider `CC1=CCC(C(C)(C)O)CC1` (configuration not stated), for which the outcome in [3] and in experiment [4] was inactive.

For the compound `CC(=O)CCC(=O)O`, the result in experiment [3] and in experiment [4] was inactive.

As for `CC(=O)C1C(=O)C=C(C)OC1=O` (configuration not stated), the result in [3] and in experiment [4] was inactive.

For the compound `C=C1CC/C=C(\C)CC[C@@H]2[C@@H]1CC2(C)C`, the result in experiment [3] and in [4] was inactive.

As to `CC(=O)OC/C=C(C)/C=C/C=C(C)/C=C/C1=C(C)CCCC1(C)C`, the outcome in experiment [3] and in experiment [4] was inactive.

Consider `CCCCCC(=O)O[C@]1(C(C)=O)CC[C@H]2[C@@H]3CCC4=CC(=O)CC[C@]4(C)[C@H]3CC[C@@]21C`, for which the result in [3] and in experiment [4] was inactive.

In the case of `CCCCOCCOCCOCCO`, the outcome in [3] and in experiment [4] was inactive.

In the case of `O=C1CCCCCCCCCCCC(=O)OCCO1`, the outcome in experiment [3] and in experiment [4] was inactive.

As a reminder, the AC50 is the concentration giving half of the maximal activity seen.
